# The whole screen tested about 39,000 compounds, of which about 1,500 (3.8%) were called active. This is one part of a sample in which actives are shown more often than they occur.
# System: HSkMC (human skeletal muscle cells)
# Assay: cytotoxicity call (relative viability < 0.9)
# Conditions: 10 µM
row,SMILES,cytotoxicity call
1,C[C@H]1CN([C@@H](C)CO)C(=O)Cc2cc(NC(=O)Cc3cn(C)c4ccccc34)ccc2O[C@@H]1CN(C)Cc1ccc(C(=O)Nc2ccccc2N)cc1,inactive
2,C[C@H](CO)N1C[C@H](C)[C@H](CN(C)S(=O)(=O)c2ccc(Cl)cc2)OCCCC[C@H](C)Oc2ccc(NC(=O)Nc3ccc(C(F)(F)F)cc3)cc2C1=O,inactive
3,Cc1ccc(S(=O)(=O)Nc2ccc3c(c2)C(=O)N([C@H](C)CO)C[C@@H](C)[C@H](CN(C)S(=O)(=O)c2ccc(F)cc2)OCCCC[C@@H](C)O3)cc1,inactive
4,C[C@H](CO)N1C[C@H](C)[C@H](CN(C)Cc2ccc(Cl)c(Cl)c2)Oc2ccc(NC(=O)Cc3cn(C)c4ccccc34)cc2C1=O,active
5,C[C@@H]1CCCCO[C@@H](CN(C)Cc2ccc(C(F)(F)F)cc2)[C@H](C)CN([C@@H](C)CO)C(=O)c2cc(NC(=O)Nc3ccc4c(c3)OCO4)ccc2O1,inactive
6,COc1cc(-c2cc(=O)c3c(s2)N(Cc2ccco2)[C@@H](c2ccc(O)c(OC)c2)CC3=O)ccc1O,inactive
7,C[C@H]1CN([C@@H](C)CO)C(=O)c2cccc(NC(=O)c3ccc(-c4nccs4)cc3)c2O[C@H]1CN(C)C(=O)Nc1ccc(C(F)(F)F)cc1,inactive
8,C[C@@H]1CN([C@@H](C)CO)C(=O)c2cccc(NS(=O)(=O)c3cccs3)c2O[C@@H]1CN(C)C(=O)Nc1cccc2ccccc12,inactive
9,C[C@@H]1CN([C@H](C)CO)C(=O)Cc2cc(NS(C)(=O)=O)ccc2O[C@H]1CN(C)Cc1ccc(C(F)(F)F)cc1,inactive
10,C[C@H]1CN([C@@H](C)CO)C(=O)c2cccc(NC(=O)NC3CCCCC3)c2O[C@H]1CN(C)C(=O)Nc1ccc(C(F)(F)F)cc1,active
11,C[C@H](CO)N1C[C@H](C)[C@H](CN(C)S(C)(=O)=O)Oc2c(NC(=O)CCCCCC(=O)Nc3ccccc3N)cccc2C1=O,inactive
12,Cl.N=c1ccn2c(n1)OC1C(O)C(CO)OC12 (stereo not given),inactive
13,C[C@@H]1CN([C@H](C)CO)C(=O)c2cc(NC(=O)C3CCCCC3)ccc2O[C@@H](C)CCCCO[C@H]1CN(C)Cc1ccccc1,inactive
14,C[C@@H]1CN([C@H](C)CO)C(=O)Cc2cc(NC(=O)CCCN(C)C)ccc2O[C@H]1CN(C)Cc1ccc(Oc2ccccc2)cc1,inactive
15,COc1cccc(CNC(=O)c2cc3c(c(-c4cccc(-c5cccc(C#N)c5)c4)n2)[C@H](CCO)N([S@@](=O)C(C)(C)C)C3)c1,inactive
16,COc1ccccc1C#Cc1ccc2c(c1)O[C@@H](CN(C)Cc1cccnc1)[C@H](C)CN([C@H](C)CO)S2(=O)=O,active
17,COc1ccc(S(=O)(=O)Nc2cccc3c2O[C@@H](CN(C)S(=O)(=O)c2ccccc2)[C@H](C)CN([C@@H](C)CO)C3=O)cc1,inactive
18,CCC(C)C1OC2(C=CC1C)CC1CC(CC=C(C)C(OC3CC(OC)C(OC4CC(OC)C(O)C(C)O4)C(C)O3)C(C)C=CC=C3COC4C(OC)C(C)=CC(C(=O)O1)C34O)O2 (stereo not given),active
19,CC(C)NC(=O)Nc1ccc2c(c1)CC(=O)N([C@H](C)CO)C[C@H](C)[C@H](CN(C)S(=O)(=O)c1ccc(Cl)cc1)O2,inactive
20,CN1C(=O)c2cc(NC(=O)Nc3ccccc3F)ccc2OC[C@H]2O[C@@H](CC(=O)Nc3cccc(Cl)c3)CC[C@@H]21,inactive
21,CCS(=O)(=O)Nc1ccc2c(c1)/C(=C(/Nc1ccc(CN3CCCCC3)cc1)c1ccccc1)C(=O)N2,active
22,C[C@H](CO)N1C[C@H](C)[C@@H](CN(C)Cc2ccc(C(=O)O)cc2)Oc2c(NC(=O)Nc3cccc4ccccc34)cccc2C1=O,inactive

row,SMILES,cytotoxicity call
1,Cc1ccc(S(=O)(=O)N[C@@H](Cc2ccccc2)C(=O)NCCn2cc(CCC(=O)NO)nn2)cc1,inactive
2,COc1ccc(S(=O)(=O)N2C[C@@H](O)COC[C@@H]3O[C@@H](CC(=O)NCCCN4CCOCC4)CC[C@H]32)cc1,inactive
3,C=C1[N-]O[N+](O)=C1CN(Cc1c(C)no[n+]1[O-])OC(C)=O,inactive
4,COc1cccc(NC(=O)N(C)C[C@H]2Oc3cc(C#Cc4ccncc4)ccc3S(=O)(=O)N([C@@H](C)CO)C[C@H]2C)c1,inactive
5,O=C(CCCCCCC(=O)Nc1ccc([C@H]2C[C@H](c3ccccc3)O[C@H](c3ccccc3)O2)cc1)NO,inactive
6,C[C@@H]1CN([C@@H](C)CO)C(=O)c2cc(NC(=O)C3CCCCC3)ccc2O[C@@H](C)CCCCO[C@@H]1CN(C)C(=O)c1ccncc1,inactive
7,C[C@@H]1CCCCO[C@@H](CN(C)Cc2ccc3c(c2)OCO3)[C@H](C)CN([C@H](C)CO)C(=O)c2cc(NC(=O)Nc3ccc4c(c3)OCO4)ccc2O1,inactive
8,O=C(N[C@H]1CC=CC[C@H](CC(=O)N(CCO)Cc2ccccc2)C(=O)N[C@@H](Cc2ccccc2)COC1=O)OCC1c2ccccc2-c2ccccc21,active
9,C[C@H]1O[C@@H](OC[C@H]2O[C@@H](O[C@H]3CC[C@]4(C)[C@H]5CCC6=C(CC[C@@]7(C(=O)O[C@@H]8O[C@H](CO)[C@@H](O)[C@H](O)[C@H]8O[C@@H]8O[C@H](CO)[C@@H](O)[C@H](O)[C@H]8O)CCC(C)(C)C[C@@H]67)[C@]5(C)CC[C@H]4C3(C)C)[C@H](O)[C@@H](O)[C@@H]2O)[C@H](O)[C@@H](O)[C@@H]1O,inactive
10,C[C@H]1CN([C@@H](C)CO)C(=O)c2cccc(NS(=O)(=O)c3cn(C)cn3)c2O[C@H]1CN(C)S(=O)(=O)c1cccs1,inactive
11,C[C@@H]1CCCCO[C@@H](CN(C)C(=O)Nc2cccc3ccccc23)[C@H](C)CN([C@H](C)CO)C(=O)c2cc(NC(=O)Nc3ccc(C(F)(F)F)cc3)ccc2O1,inactive
12,C[C@H](CO)N1C[C@H](C)[C@H](CN(C)C(=O)Nc2ccc3c(c2)OCO3)Oc2c(NC(=O)C3CC3)cccc2C1=O,inactive
13,C[C@@H]1CCCCO[C@@H](CN(C)S(=O)(=O)c2ccc(Cl)cc2)[C@H](C)CN([C@@H](C)CO)C(=O)c2cc(NS(=O)(=O)c3cccs3)ccc2O1,inactive
14,C[C@@H]1CCCCO[C@H](CN(C)Cc2ccc(Cl)c(Cl)c2)[C@@H](C)CN([C@@H](C)CO)C(=O)c2cc(NC(=O)C3CCCCC3)ccc2O1,active
15,C[C@@H]1CN([C@@H](C)CO)C(=O)Cc2cc(NC(=O)C3CCCCC3)ccc2O[C@H]1CN(C)Cc1ccc(Cl)c(Cl)c1,inactive
16,Cc1cc(C(C)(C)CC(C)(C)C)ccc1OCCOCC[N+](C)(C)Cc1ccccc1.[Cl-],active
17,O=c1c(O)cc(C2Oc3cc(O)cc(O)c3CC2O)cc2c(C3Oc4cc(O)cc(O)c4CC3O)cc(O)c(O)c12 (stereo not given),inactive
18,Cc1cc(C(=O)c2cc3cc(Cl)ccc3o2)ccc1Cl,inactive
19,OS(=O)(=O)c1ccc(cc1)/C/1=C\2/N/C(=C(\C3=N/C(=C(/c4ccc(cc4)S(=O)(=O)O)c4ccc([nH]4)/C(=C\4/C=CC1=N4)c1ccc(cc1)S(=O)(=O)O)C=C3)c1ccc(cc1)S(=O)(=O)O)C=C2,inactive
20,CS(C)(=O)=O,inactive
21,Cc1noc(C)c1S(=O)(=O)N(C)C[C@@H]1OCCCC[C@@H](C)Oc2ccc(NC(=O)Nc3ccccc3)cc2C(=O)N([C@H](C)CO)C[C@H]1C,inactive
22,CC(C)NC(=O)N(C)C[C@H]1OCCCC[C@H](C)Oc2ccc(NC(=O)Nc3ccc(C(F)(F)F)cc3)cc2C(=O)N([C@H](C)CO)C[C@@H]1C,inactive

row,SMILES,cytotoxicity call
1,CCCCCCOC(=O)/N=C(/N)c1ccc(NCc2nc3cc(C(=O)N(CCC(=O)OCC)c4ccccn4)ccc3n2C)cc1,active
2,Cc1noc(C)c1S(=O)(=O)Nc1ccc2c(c1)C(=O)N([C@H](C)CO)C[C@@H](C)[C@H](CN(C)S(=O)(=O)c1cn(C)cn1)OCCCC[C@@H](C)O2,inactive
3,C[C@@H]1CCCCO[C@@H](CN(C)C(=O)Nc2ccc(C(F)(F)F)cc2)[C@@H](C)CN([C@@H](C)CO)C(=O)c2cc(NC(=O)C3CCCCC3)ccc2O1,inactive
4,C[C@H](CO)N1C[C@H](C)[C@H](CN(C)Cc2ccc(Cl)c(Cl)c2)OCCCC[C@H](C)Oc2ccc(NC(=O)Nc3ccc(C(F)(F)F)cc3)cc2C1=O,inactive
5,COc1cc(C=CC(=O)N2CCC=CC2=O)cc(OC)c1OC,active
6,CCCCOCCOc1ccc(-c2ccc3c(c2)/C=C(/C(=O)Nc2ccc([S@@](=O)Cc4cncn4CCC)cc2)CCCN3CC(C)C)cc1,active
7,CC(C)CC#Cc1cnc2c(c1)C(=O)N([C@H](C)CO)C[C@H](C)[C@@H](CN(C)C(=O)CN1CCOCC1)O2,inactive
8,CC1=CC[C@H](C(C)(C)O)CC1,inactive
9,CC(C)NC(=O)Nc1ccc2c(c1)C(=O)N([C@H](C)CO)C[C@@H](C)[C@@H](CN(C)C(=O)NC1CCCCC1)O2,inactive
10,C[C@@H]1CN([C@@H](C)CO)S(=O)(=O)c2ccc(C#CC3CC3)cc2O[C@H]1CN(C)Cc1ccc(F)cc1,inactive
11,C=CCOC(=O)[C@H]1[C@@H]2C(=O)O[C@@H](c3ccccc3)[C@@H](c3ccccc3)N2[C@@H](c2ccc(OCCOC(=O)[C@H]3C[C@H]4C(=O)N[C@@H](Cc5ccccc5)C(=O)N4[C@H]3c3cccc(OCCO)c3)cc2)[C@]12C(=O)Nc1ccccc12,inactive
12,C[C@H](CO)N1C[C@H](C)[C@@H](CN(C)Cc2ccc(C(F)(F)F)cc2)Oc2c(NC(=O)Nc3ccc(C(F)(F)F)cc3)cccc2C1=O,inactive
13,C[C@@H]1CCCCO[C@@H](CN(C)Cc2ccc(Cl)c(Cl)c2)[C@H](C)CN([C@@H](C)CO)C(=O)c2cc(NS(=O)(=O)c3ccccc3)ccc2O1,active
14,CCc1nc2ccccc2c(C(=O)Nc2cccc(Cl)c2)c1C,inactive
15,Cc1ccc(S(=O)(=O)Nc2ccc3c(c2)C(=O)N([C@@H](C)CO)C[C@H](C)[C@H](CN(C)Cc2ccc(C(F)(F)F)cc2)OCCCC[C@H](C)O3)cc1,inactive
16,C[C@H]1CN([C@@H](C)CO)C(=O)c2cc(NC(=O)Nc3cccc4ccccc34)ccc2O[C@H]1CN(C)Cc1ccc(-c2ccccc2)cc1,inactive
17,C=CCN1C(=O)[C@@]2(O[C@@H](CCO)[C@H]([Si](C)(C)F)[C@H]2C)c2cc(N3C(=O)c4cccc5cccc3c45)ccc21,inactive
18,Cc1ccc(S(=O)(=O)Nc2ccc3c(c2)CC(=O)N([C@H](C)CO)C[C@@H](C)[C@@H](CN(C)Cc2ccc(Oc4ccccc4)cc2)O3)cc1,inactive
19,COC(=O)C12CC3(C(=O)OC)CC(C(=O)OC)(CC(C(=O)OC)(C1)C3=O)C2=O,inactive
20,Cc1noc(C)c1S(=O)(=O)N(C)C[C@H]1OCCCC[C@H](C)Oc2ccc(NS(=O)(=O)c3cn(C)cn3)cc2C(=O)N([C@H](C)CO)C[C@@H]1C,inactive
21,FC(F)(F)c1cc(NC(=S)Nc2ccc(Br)cc2-c2nn[nH]n2)cc(C(F)(F)F)c1,active
